In PubChem BioAssay (NCI):
Compounds without any hit were thinned out: in the full panel of roughly 83,000, 20% have a hit.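 Percent growth is the endpoint: 0 to 100 indicates growth inhibition (40 means 60% inhibition), 0 means no net growth, and negative values indicate cell death.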 A number with no mark means an inactive call. Calls of active or inactive are those of the source. Rule for the calls: active = growth percent below 10; inactive = the rest.

Tests used:
Test in all cases: NCI-60 one-dose screen, 48 h (100 = growth as untreated, 0 = no growth, -100 = all killed)
HCT-15 colon = conditions: 10 µM unless noted
HT29 colon = conditions: 10 µM unless noted
SNB-75 CNS = conditions: 10 µM unless noted
SNB-19 CNS = conditions: 10 µM unless noted
U251 CNS = conditions: 10 µM unless noted
PC-3 prostate = conditions: 10 µM unless noted
SK-MEL-5 melanoma = conditions: 10 µM unless noted
UACC-62 melanoma = conditions: 10 µM unless noted
SK-MEL-28 melanoma = conditions: 10 µM unless noted
SK-MEL-2 melanoma = conditions: 10 µM unless noted
EKVX NSCLC = conditions: 10 µM unless noted
SN12C renal = conditions: 10 µM unless noted
UO-31 renal = conditions: 10 µM unless noted
TK-10 renal = conditions: 10 µM unless noted
ACHN renal = conditions: 10 µM unless noted
HL-60(TB) leukemia = conditions: 10 µM unless noted
CCRF-CEM leukemia = conditions: 10 µM unless noted
CAKI-1 renal = conditions: 10 µM unless noted
A498 renal = conditions: 10 µM
LOX IMVI melanoma = conditions: 10 µM unless noted

Structure (SMILES) | growth (HCT-15 colon) | growth (HT29 colon) | growth (SNB-75 CNS) | growth (SNB-19 CNS) | growth (U251 CNS) | growth (PC-3 prostate) | growth (SK-MEL-5 melanoma) | growth (UACC-62 melanoma) [%] | growth (SK-MEL-28 melanoma) | growth (SK-MEL-2 melanoma) | growth (EKVX NSCLC) | growth (SN12C renal) | growth (UO-31 renal) | growth (TK-10 renal) | growth (ACHN renal) | growth (HL-60(TB) leukemia) | growth (CCRF-CEM leukemia) | growth (CAKI-1 renal) | growth (A498 renal) | growth (LOX IMVI melanoma)
CCCC[C@H](NC(=O)[C@H]1CCCN1C)C(=O)N(C)[C@H](C[C@@H](OC(C)=O)c1nc(C(=O)N[C@@H](Cc2ccccc2)C[C@H](C)C(=O)OCC)cs1)C(C)C | 19.1% | 1.99% (active) | 51.5% | 38.4% | 8.61% (active) | 13% | -25.1% (active) | 43.4 | 71.3% | 52% | 41.3% | 23.6% | 40.2% | 16.4% | 17.5% | -28.7% (active) | 11.1% |  |  | 
CCC(=O)Nc1ccc(Cl)c(Cl)c1 | 101% | 91.3% | 102% | 107% | 95.7% | 88.9% | 101% | 96.6 | 102% | 94.3% | 98.4% |  | 89% | 86.3% | 98.2% | 92.4% | 103% | 96.8% |  | 
COc1cc(C=Nc2cc(Cl)cc(Cl)c2)ccc1N(CCCl)CCCl | 96.2% | 81.5% | 84.1% | 89.8% | 86.9% | 63.1% | 93.9% | 82.9 | 104% | 113% |  | 87.6% | 66.6% | 148% | 63% | 88.1% | 56.4% | 63.3% | 65.2% | 
CCOC(=O)C(Cc1ccc(N(CCCl)CCCl)cc1)NC(=O)C(CC(C)C)NC(C)=O (stereo not drawn) | 35% | 8.7% (active) | 41.6% | 57.6% | 25.5% | 60.9% | 60.8% |  | 6.21% (active) | -2.13% (active) | 114% | 25.4% | -48.7% (active) | 21.3% | 8.89% (active) | 13.1% | 12.3% | -20.7% (active) | 86.5% | -15.6% (active)
C[n+]1c(/C=C/c2ccc(N(CCCl)CCCl)cc2)sc2ccccc21 | 82.2% | 40.9% | 74.5% | 60.9% | 30.1% | 36% | 61.1% |  | 81.4% | 74.1% | 83.4% | 37.4% | 96.7% | 96.7% | 78.8% | 18.3% | 27.9% | 99.4% | 84.9% | 36.6%
CCOC(=O)[C@@H](C)C[C@H](Cc1ccccc1)NC(=O)c1csc([C@@H](C[C@H](C(C)C)N(C)C(=O)CNC(=O)[C@H]2CCCCN2C)OC(C)=O)n1 | 12.8% | 4.5% (active) | -13.4% (active) | 17.4% | 18.7% | 22.7% | 13.5% | 29.8 | 57.1% | 28.1% | 34.8% | 36% | 39.7% | 65.7% |  | -32.3% (active) | 5.17% (active) |  | -3.32% (active) | 
C[N+](C)(C)Cc1cc(Cl)ccc1O | 91.8% | 97.5% | 99.3% | 118% | 98.7% | 99.8% | 93.1% |  | 102% | 99.7% | 115% | 106% | 90.8% | 110% | 95.9% | 87.4% | 8.41% (active) | 106% | 90.1% | 99%
Clc1ccc2nnnn2n1 | 24.7% | 12.9% | 80.3% | 91.7% | 34.4% | 25.7% | 30.2% | 45.4 | 51.9% | -12.1% (active) | 90% | 51.2% | 5.04% (active) | 37.5% | 43% | -25.8% (active) | 19.6% |  | 78.7% | 
CCC1(C(C)C)C(=O)NC(=S)NC1=O | 97.6% | 112% | 95.5% | 108% | 95.9% | 95.6% | 98.8% | 103 | 109% | 117% |  | 103% | 97.4% | 107% | 98.5% | 102% | 97.3% | 99.8% | 92.8% | 
C/C(CC(C)(C)N1CC1)=N\NC(=O)Nc1cccc2ccccc12 | 60.8% | 38.6% | 58.8% | 63.5% | 57.3% | 64.4% | 72.3% |  | 102% | 72.9% | 78.5% | 63.3% | 57.9% | 61.3% | 42.3% | 77.6% | 82.3% | 28.9% | 59.3% | 46.1%
COc1ccc2nc(NC(=O)COc3cc(/C=C\c4cc(OC)c(OC)c(OC)c4)ccc3OC)sc2c1 | 15.5% | 10.3% | -5.27% (active) | 31.5% | 20.4% | 30.4% | 10.8% |  | 43.5% | 16.7% | 44.7% | 45.3% | 14.7% | 23.6% | 42.8% | 25% | 22.6% | 6.25% (active) | -5.19% (active) | 8.81% (active)
NC(=Nc1ccccc1)N[N+](=O)[O-] | 105% | 100% | 87.5% | 96.9% | 111% | 94.2% | 103% |  | 105% | 127% | 94% | 102% | 92% | 103% | 114% | 38.7% | 52.1% | 97.6% | 110% | 103%
C[C@@]12CC[C@@H](O)C[C@@H]1CC[C@H]1[C@H]2CC[C@@]2(C)[C@H](c3ccc(=O)oc3)CC[C@@]12O | -79.7% (active) | -67.5% (active) | -85% (active) | -99.8% (active) | -81.3% (active) | -22.5% (active) | -68.6% (active) |  | -43% (active) | -29.7% (active) | -86.4% (active) | -24.9% (active) | -96.2% (active) | -81.4% (active) | -90% (active) | -30.6% (active) | -9% (active) | -83.5% (active) | -29.9% (active) | -74.9% (active)
Cc1cc(C)c(CBr)c(C)c1 | 108% | 100% | 106% | 110% | 95.3% | 94% | 97.7% | 102 | 106% | 102% | 103% |  | 85.2% | 98.1% | 104% | 59.7% | 106% | 99.1% | 81.4% | 
Cc1ccc2c(C(C[N+](=O)[O-])c3cccs3)c(-c3ccccc3)[nH]c2c1 (stereo not drawn) | 20% | 9.87% (active) | -37.2% (active) | 37.8% | 21% | 28% | 36.3% |  | 49.4% | 20.7% | 35.9% | 32% | 34.8% | 64.7% | 33.8% | 0.431% (active) | 15% | 2.76% (active) | -19.6% (active) | 31.7%
CC[C@H](NC(=O)[C@H]1CCCCN1C)C(=O)N(C)[C@H](C[C@@H](OC(C)=O)c1nc(C(=O)N[C@@H](Cc2ccccc2)C[C@H](C)C(=O)O)cs1)C(C)C | 6.42% (active) | 2.74% (active) | 24.9% | 17.6% | 14.9% | 22.9% | -40.3% (active) | 27.1 | 73.7% | 36.8% | 40.6% | 17.1% | 41.7% | 69% | 34.4% | -21.5% (active) | 1.98% (active) |  | -8.18% (active) | 
